Results taken from PMC4336329 (PLoS ONE, 2015).
Among all 310,000 compounds or so, about 14,000 (4.5%) showed an effect of 50% or more. Effects have a minus sign here. This excerpt belongs to a sample that is enriched for strong results.

These compounds were tested against human ether-à-go-go-related gene (hERG) potassium channel (human, UniProt Q12809) (assay: primary screen, population patch clamp on CHO cells stably expressing hERG; higher = less effect of the substance).
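Further: peak tail current of the secondary pulse compared with the same well before compound.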

Sequence of human ether-à-go-go-related gene (hERG) potassium channel (Q12809 whole entry, looked up): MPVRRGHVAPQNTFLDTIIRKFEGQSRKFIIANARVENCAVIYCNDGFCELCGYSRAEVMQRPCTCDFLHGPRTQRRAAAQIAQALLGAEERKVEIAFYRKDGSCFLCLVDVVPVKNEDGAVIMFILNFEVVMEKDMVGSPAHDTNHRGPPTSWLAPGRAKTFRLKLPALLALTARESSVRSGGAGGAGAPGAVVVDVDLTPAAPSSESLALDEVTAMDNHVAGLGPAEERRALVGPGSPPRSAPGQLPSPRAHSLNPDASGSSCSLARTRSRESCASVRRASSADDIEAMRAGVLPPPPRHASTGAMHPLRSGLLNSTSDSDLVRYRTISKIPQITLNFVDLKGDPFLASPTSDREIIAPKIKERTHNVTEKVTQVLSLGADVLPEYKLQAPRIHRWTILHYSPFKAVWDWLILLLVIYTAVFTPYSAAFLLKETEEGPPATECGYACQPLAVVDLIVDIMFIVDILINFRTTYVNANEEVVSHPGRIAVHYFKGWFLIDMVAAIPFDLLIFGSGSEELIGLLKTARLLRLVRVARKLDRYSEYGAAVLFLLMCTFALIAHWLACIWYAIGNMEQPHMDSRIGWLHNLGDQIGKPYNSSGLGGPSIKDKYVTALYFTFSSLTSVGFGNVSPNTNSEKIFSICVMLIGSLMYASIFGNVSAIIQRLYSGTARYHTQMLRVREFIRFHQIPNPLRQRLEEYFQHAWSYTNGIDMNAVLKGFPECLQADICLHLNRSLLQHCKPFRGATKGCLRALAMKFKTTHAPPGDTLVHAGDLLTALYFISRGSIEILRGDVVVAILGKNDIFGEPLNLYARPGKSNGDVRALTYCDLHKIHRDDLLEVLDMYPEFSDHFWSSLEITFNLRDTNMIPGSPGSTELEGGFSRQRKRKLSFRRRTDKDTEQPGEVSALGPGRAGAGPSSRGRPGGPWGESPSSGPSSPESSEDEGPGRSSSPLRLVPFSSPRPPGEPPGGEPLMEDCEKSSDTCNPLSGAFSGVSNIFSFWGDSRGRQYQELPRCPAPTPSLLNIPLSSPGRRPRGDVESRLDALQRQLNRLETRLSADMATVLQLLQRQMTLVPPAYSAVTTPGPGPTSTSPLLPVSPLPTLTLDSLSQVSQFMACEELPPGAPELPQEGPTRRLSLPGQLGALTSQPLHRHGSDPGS

| Structure (SMILES) | hERG current change (%, negative = inhibition) at 10uM [%] |
| --- | --- |
| COc1ccc(C(=O)C2CCCN(Cc3ccccn3)C2)c(OC)c1 (centres unmarked) | -55.7 |
| COCC(C)NS(=O)(=O)c1ccccc1 (centres unmarked) | 12.7 |
| Cc1nc2ccccc2n1CCOc1ccc(F)cc1 | -19.8 |
| CCOC(=O)C1CCN(CCCSc2ccc(C)cc2)CC1.Cl | -71 |
| CN(C)c1ccc(-c2nnn(CC(=O)Nc3ccccc3N3CCOCC3)n2)cc1 | -15.1 |
| CCc1nc2ccccc2n1CCC(=O)O.Cl | -5.88 |
| Oc1cccc2ccc(Nc3ccccn3)nc12 | -53.6 |
| COc1ccc(OCC(=O)NNC(=O)C2CCN(c3ncnc4sc(C)c(C)c34)CC2)cc1 | -52.5 |
| O=C(Cc1ccccc1)NN1C(=O)C2C3C=CC(C3)C2C1=O (centres unmarked) | 12.4 |
| CCC(Oc1ccccc1)C(=O)NCCOC (centres unmarked) | -8.48 |
| CC(=O)Nc1sc2c(c1C(c1ccccn1)N1CCN(C)CC1)CCCC2 (centres unmarked) | -12.9 |
| Cc1ccc2cc3cc(C(=O)NCCCN4CCc5ccccc5C4)oc3nc2c1 | -54.9 |
| CCn1c(NCc2cc(OC)ccc2OC)nc2ccccc21 | -22.8 |
| CCCCc1ccc(N2C(=NC(=O)C3CCCO3)SC3CS(=O)(=O)CC32)cc1 (centres unmarked) | -56.5 |
| COc1ccc(OCC(=O)Nc2ccc(S(=O)(=O)N3CCCCC3)cc2)cc1 | -20.2 |
| CCOc1ccc(NC2OCC(O)C(O)C2O)c([N+](=O)[O-])c1 (centres unmarked) | 33.2 |
| COc1ccccc1C(=O)N1CCN(Cc2nc(CC3CC3)no2)CC1 | 9.93 |
| COc1ccc(OC)c(CNCc2ccc3c(c2)OCO3)c1.O=C(O)C(=O)O | -4.43 |
| COc1ccc(Cl)cc1NC(=O)CN(C)C(=O)C1CC(=O)N(Cc2ccc(C)cc2)C1 (centres unmarked) | -50 |
| FC(F)Oc1ccc(NC(=S)N2CCN(Cc3ccccc3)CC2)cc1 | -56 |
| COc1ccc(CCNCC2C(Oc3ccc(Cl)cc3)C(=O)N2c2ccccc2C)cc1OC.Cl (centres unmarked) | -41 |
| CC(C)(C)C(=O)COC(=O)c1cc(-c2ccncc2)nc2ccccc12 | -8.43 |
| COc1ccccc1NC(=O)CSc1nnc(CC(=O)Nc2ccccc2F)n1C | 11.4 |
| Brc1nnc2n1-c1ccccc1Sc1ccccc1-2 | -71.8 |

| Structure (SMILES) | hERG current change (%, negative = inhibition) at 10uM [%] |
| --- | --- |
| O=C(NCc1ccncc1)c1cncc(Br)c1 | 10.1 |
| CN(C)c1ccc(/C=C2\SC(N3CCCCC3)=NC2=O)cc1 | -21.8 |
| O=C(CN1CCN(Cc2ccccc2)CC1)c1ccccc1 | 1.35 |
| COc1ccc(Nc2nc(N)nc(COc3ccc(OC)cc3)n2)cc1 | 4.75 |
| CC(=O)Nc1cc(C(=O)NCc2ccco2)ccc1Sc1ccc(Cl)cc1 | -35.6 |
| Cc1cccc(C(=O)NCCN2CCCC2)c1.Cl | -0.337 |
| Cc1oc(-c2ccc(Cl)cc2)nc1CN1CCCC(C(=O)NCc2ccccn2)C1 (centres unmarked) | -67.8 |
| COc1ccc(CNC(=O)CN(Cc2ccc(Cl)cc2)S(C)(=O)=O)cc1 | -45.4 |
| NC(=O)CCn1cnc2ccccc21 | 6.28 |
| COC(=O)Nc1ccc(OC)c(OC)c1 | 4.01 |
| CCOC(=O)c1c(NC(=O)CSc2nnc(CNc3ccc(OC)cc3)n2C)sc(C)c1C | -21.7 |
| CCN(CC)S(=O)(=O)c1ccc(N2CCCC2)c(C(=O)OCC(=O)N2CCCC2)c1 | -3.73 |
| CCN1C(=O)C2(Nc3ccccc3-c3nc4ccccc4n32)c2cc(OC)ccc21 (centres unmarked) | -4.35 |
| O=C(N/N=C\c1ccc(COc2ccc([N+](=O)[O-])cc2)o1)c1ccc(Cl)cc1 | -67.6 |
| CNC(=S)N/N=C/c1cccc(OCc2ccccc2F)c1 | 18.3 |
| O=C(CSC1=NS(=O)(=O)c2ccccc2N1)c1ccccc1 | -8.85 |
| O=C(c1ccc(Br)o1)N1CCN(c2ccccc2F)CC1 | -4.94 |
| COc1cccc(-n2c(C)n[nH]c2=O)c1 | 14.1 |
| CC(C)=CCc1c(O)ccc2c1OC(c1ccc(O)c(O)c1)CC2=O (centres unmarked) | 9.78 |
| Cc1c(C(=O)N2CCN(c3ccccc3F)CC2)sc2ncn(CC(=O)N3CCOCC3)c(=O)c12 | -3.64 |
| CCOC(=O)c1c(-c2ccccc2)oc2ccc(OC)cc12 | 1.46 |
| CN(C(=O)Cn1nnc(-c2ccc(F)cc2)n1)C1CCS(=O)(=O)C1 (centres unmarked) | -2.38 |
| Cc1ccc(COc2coc(CN3CCN(C(=O)c4ccco4)CC3)cc2=O)cc1 | -48.4 |
